Source: PubChem BioAssay
A selection: hits, their analogues and other compounds. The true share with any hit is near 4.7%.
tim10-1 inh: growth inhibitors of tim10-1 mutant yeast. 2.2% of 330,000 active. S. cerevisiae tim10-1 ts strain growth, BacTiter-Glo, 24 h. inhibition, % at 20 µM. AID 463190;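 active = inhibition of at least 40%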;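 note: mutant grown at 25 °C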
ATG4B inhibitor: ATG4B (human) cysteine protease inhibition; Q9Y4P1; ATG4B cleavage of LC3-PLA2, NBD-HPC fluorescence, 1 h; inhibition, % at 8.33 µM; 0.51% of 340,000 active; AID 504462; in the data active = inhibition above about 40%
Target sequence (Q9Y4P1 whole entry, looked up): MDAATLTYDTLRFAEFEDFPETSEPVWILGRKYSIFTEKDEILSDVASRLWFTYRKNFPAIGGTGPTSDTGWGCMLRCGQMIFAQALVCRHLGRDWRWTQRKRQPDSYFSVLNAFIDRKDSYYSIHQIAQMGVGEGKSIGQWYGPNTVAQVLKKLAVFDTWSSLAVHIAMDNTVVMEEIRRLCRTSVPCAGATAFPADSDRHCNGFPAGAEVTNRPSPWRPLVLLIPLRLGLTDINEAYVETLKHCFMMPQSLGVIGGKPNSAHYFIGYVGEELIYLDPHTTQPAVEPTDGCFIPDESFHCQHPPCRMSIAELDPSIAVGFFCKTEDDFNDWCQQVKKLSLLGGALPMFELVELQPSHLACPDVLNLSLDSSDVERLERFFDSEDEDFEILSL
TIM10 inh: growth inhibitors of TIM10 yeast strain | S. cerevisiae TIM10 strain growth, BacTiter-Glo luminescence, 24 h | inhibition, % at 10 µM | 1.4% of 330,000 active;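 active = inhibition of 40% or more at the single tested concentration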;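 note: wild-type TIM10 isogenic control strain grown at permissive 25 °C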
PfHsp90 set2: reduces growth (ATP signal) of yeast expressing P. falciparum Hsp90 | S. cerevisiae expressing PfHsp90, BacTiter-Glo ATP, 48 h; yeast lacking PDR1 and PDR3 efflux regulators | AID 504621 | 0.32% of 310,000 active | inhibition, % at 9.4 µM;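 active = every replicate shows inhibition above about 80%, whatever the replicate mean, limit read from the data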
tim23-1 inh: tim23-1 yeast growth inhibition | inhibition, % at 20 µM | AID 463212 | 1.3% of 330,000 active | S. cerevisiae tim23-1 growth, BacTiter-Glo luminescence, 24 h;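 active = growth inhibition of the mutant yeast at or above 50%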;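 note: temperature-sensitive mutant grown at 25 °C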
SKKanGAS inh: SKKanGAS growth inhibition; 1.3% of 300,000 active; S. pyogenes SKKanGAS, kanamycin growth, BacTiter-Glo, 6 h; inhibition, % at 7.5 µM; AID 1662;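 active = mean replicate score, as percent of positive control median, at least 50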;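 note: strain carries kanamycin resistance gene driven by streptokinase promoter and grows in 40 µg/ml kanamycin; loss of luminescence reflects streptokinase promoter inhibition or plain growth inhibition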
tim10-1 confirm: tim10-1 yeast growth inhibition, confirmed. S. cerevisiae tim10-1 ts strain growth, BacTiter-Glo, 24 h. shares compounds with tim10-1 inh. inhibition, % at 20 µM. 56% of 7,400 active;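 active = inhibition of yeast growth at or above a set limit in either of two repeat tests at 20 µM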;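 note: tim10-1 mutant grown at permissive 25 °C to find synthetic lethal compounds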
tim10 confirm: confirmation of TIM10 yeast growth inhibitors | shares compounds with TIM10 inh | S. cerevisiae tim10 strain growth, BacTiter-Glo luminescence, 24 h | inhibition, % at 10 µM | 63% of 4,600 active | AID 463215;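 active = inhibition of yeast growth at or above a set limit in either of two replicates at 10 µM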; note: this counterscreen used the strain with wild-type TIM10
tim23-1 confirm: confirmation of tim23-1 mutant yeast growth inhibitors; shares compounds with tim23-1 inh; S. cerevisiae tim23-1 growth, BacTiter-Glo luminescence, 24 h; inhibition, % at 20 µM; 83% of 4,400 active; AID 463218;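 active = inhibition above about 39% in either of two replicate wells at 20 µM, limit read from the data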;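 note: temperature-sensitive tim23-1 mutant grown at 25 °C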
Each line names hits and unclear results; the compound was inactive in the other large screens (follow-up assays come after a bar, where shown).

CN(/N=C/c1ccc(O)cc1O)c1ncc(C(F)(F)F)cc1Cl	tim10-1 inh 45.3, tim23-1 inh 61.7 | tim10-1 confirm inactive | tim23-1 confirm 56.4
CCOc1ccc(C)cc1S(=O)(=O)N1CCCCC1	none (no result: PfHsp90 set2)
C=CCc1cccc(/C=N/NC(=O)c2ccccc2Br)c1O	tim10-1 inh 43.8, TIM10 inh 63.7, tim23-1 inh 61.8 | tim10-1 confirm inactive | tim10 confirm 57.5 | tim23-1 confirm 60.7
C#CCOC(=O)c1ccccc1C(=O)N(CC)CC	none
COCCOC(=O)/C(=C/c1ccc(OC(=O)c2ccccc2)cc1)C(C)=O	tim10-1 inh 73.1, TIM10 inh 79.5, PfHsp90 set2 108.2, tim23-1 inh 89.8 | tim10-1 confirm 64.6 | tim10 confirm inactive | tim23-1 confirm 87.8
COCCOC(=O)C1=C(C)Nc2ncnn2C1c1ccccc1 (stereo not given)	none (no result: PfHsp90 set2)
O=C(NC1CCCCCC1)c1ccc([N+](=O)[O-])s1	tim10-1 inh 57.3, tim23-1 inh 63.2 (no result: PfHsp90 set2, SKKanGAS inh) | tim10-1 confirm 50.0 | tim23-1 confirm 48.2
CCN1CCCC1CNC(=O)CCNC(=O)c1cc(OC)c(OC)c(OC)c1 (stereo not given)	none
COc1cc(NC(=O)c2ccc(S(=O)(=O)N(C)c3ccccc3OC)cc2)cc(OC)c1	none (no result: SKKanGAS inh)
COc1ccc(C2=CC(c3cc(OC)c(OC)c(OC)c3)NC(=S)N2)cc1 (stereo not given)	none
Clc1cccc(Cl)c1Cn1ccc(C2CC2)n1	none
CCn1c(=O)c(-c2ccccc2)c(O)c2ccccc21	none (no result: PfHsp90 set2)
CCCc1ccc(/C=C2\C(=O)c3ccccc3C(O)=C2C(=O)OCC)cc1	tim10-1 inh 66, TIM10 inh 45, tim23-1 inh 52 (no result: ATG4B inhibitor, PfHsp90 set2) | tim10-1 confirm 66 | tim10 confirm 48 | tim23-1 confirm 57
CCSc1ccc([C@@H]2[C@@H]3C(=O)N(C)C(=O)[C@@H]3[C@]3(C(=O)OC)CCCCN23)cc1	none
O=c1c2ccccc2nc(/C=C/c2cccc(Br)c2)n1CCCO	none
COc1cc2c(cc1OC)/C(=C/c1ccc(Cl)cc1)C(=O)OC2	tim10-1 inh 41.4, tim23-1 inh 55.4 | tim10-1 confirm inactive | tim23-1 confirm 47.2
COc1ccc(O)c(C(=O)c2cnn(S(=O)(=O)c3ccc(C)cc3)c2)c1	tim10-1 inh 53.8, tim23-1 inh 52.4 (no result: SKKanGAS inh) | tim10-1 confirm 35.3 | tim23-1 confirm 51.5
O/C=c1\ccc2cccc3nc(C(F)(F)F)nc1c23	tim10-1 inh 62.9, TIM10 inh 52.3, tim23-1 inh 50.1 | tim10-1 confirm 53.7 | tim10 confirm 50.8 | tim23-1 confirm 50.1
O=C(N/N=C/c1ccco1)c1ccccc1OCc1ccccc1Cl	tim10-1 inh 43.9, TIM10 inh 42.2, tim23-1 inh 50.6 | tim10-1 confirm 41.4 | tim10 confirm 37.6 | tim23-1 confirm 48.2
Nc1ncnc2c1ncn2[C@@H]1O[C@H](COP(=O)(O)O)[C@@H](O)[C@H]1O	tim10-1 inh 87, TIM10 inh 76, tim23-1 inh 84 | tim10-1 confirm 85 | tim10 confirm 66 | tim23-1 confirm 90
O=C(OCn1ncc(Cl)c(Cl)c1=O)c1ccc(F)cc1	tim10-1 inh 66.1, TIM10 inh 58.5, tim23-1 inh 75.3 (no result: ATG4B inhibitor, PfHsp90 set2) | tim10-1 confirm 60.8 | tim10 confirm 54.0 | tim23-1 confirm 85.0
Cc1nn(-c2ccccc2)c(NC(=O)C(C)C)c(-c2ccccc2)c1=O	none (no result: PfHsp90 set2)
Cc1ccc(C(=O)/C=C/c2cc(Br)cc(Br)c2O)o1	tim10-1 inh 53, tim23-1 inh 65, SKKanGAS inh 66 | tim10-1 confirm 50 | tim23-1 confirm 66
Cc1ccc(S(=O)(=O)c2c(C)nn(C(C)(C)C)c2OC(=O)c2ccc(Br)o2)cc1	tim10-1 inh 49.9, TIM10 inh 42.2, tim23-1 inh 69.5 | tim10-1 confirm 37.4 | tim10 confirm 34.6 | tim23-1 confirm 48.7
Nc1c(C(=O)O)cnc2nc(N3CCOCC3)nn12	none
Cc1cc(=O)oc2cc(OCC(=O)Nc3ccc(F)cc3F)ccc12	none (no result: SKKanGAS inh)
COc1ccccc1NC(=O)c1ccc(NC(=O)C2COc3ccccc3O2)cc1 (stereo not given)	none
O=C(/C=C\c1cccs1)c1c(O)ccc2ccc(=O)oc12	tim10-1 inh 75.3, TIM10 inh 75.3, tim23-1 inh 78.0 | tim10-1 confirm 80.8 | tim10 confirm 74.7 | tim23-1 confirm 68.8
CC(C)Cc1ccc(-c2cc(=O)[nH][nH]2)cc1	tim10-1 inh 59, tim23-1 inh 53 | tim10-1 confirm inactive | tim23-1 confirm 44
NCC12CC3CC(CC(O)(C3)C1)C2	none
CCCNC(=O)CC1C(=O)N(Cc2ccccc2)C(C)c2nc3ccccc3n21 (stereo not given)	none
Nc1ncnc2c1ncn2[C@@H]1O[C@H](COP(=O)(O)OP(=O)(O)OP(=O)(O)O)[C@@H](O)[C@H]1O	tim10-1 inh 84, TIM10 inh 70, PfHsp90 set2 88, tim23-1 inh 84 (no result: SKKanGAS inh) | tim10-1 confirm 80 | tim10 confirm 68 | tim23-1 confirm 87
O=C(OCc1nc2ccccc2[nH]1)C12CC3CC(CC(C3)C1)C2	tim10-1 inh 57.8, tim23-1 inh 58.1 (no result: PfHsp90 set2) | tim10-1 confirm 50.6 | tim10 confirm inactive | tim23-1 confirm 43.4
C=C(C)COc1ccc(-c2ncncc2-c2ccc(Br)cc2)c(O)c1	none
CCN(Cc1ccccc1)Cc1nnnn1Cc1ccccc1	none
CC(C)[C@H](NC(=O)OCc1ccccc1)C(=O)OCC(=O)N1CCN(c2ccc(F)cc2)CC1	none (no result: SKKanGAS inh)
COC(=O)c1ccc(Nc2cc(C)nc3ccc(C)cc23)cc1	none
COc1ccc(-c2nc(-c3cccs3)c(-c3cccs3)[nH]2)cc1O	tim10-1 inh 52.3, tim23-1 inh 73.9, SKKanGAS inh 60.8 (no result: PfHsp90 set2) | tim10-1 confirm 33.9 | tim23-1 confirm 71.3
O=[N+]([O-])c1cncc([N+](=O)[O-])c1Nc1ccccc1Cl	tim10-1 inh 50.7, tim23-1 inh 56.8 | tim10-1 confirm 42.8 | tim23-1 confirm 69.0
COc1cc(CN2CC(=O)N(c3ccc(C)cc3)C2=S)cc(OC)c1OC	none
CC(C)N(CC(=O)Nc1ccc(Cl)cc1C(F)(F)F)C(=O)CCl	tim10-1 inh 47.4, TIM10 inh 66.5, tim23-1 inh 55.3 | tim10-1 confirm 58.8 | tim10 confirm 56.0 | tim23-1 confirm 53.6
